Molecules are shown by their SMILES. Values without a mark were called inactive. Results filed as inconclusive are left out. Calls of active or inactive are those of the source. Unless noted, the call rests on the fitted dose curve; in most records, active means well fitted curve in the direction sought with a large enough effect in the repeat runs; inconclusive means weak or mixed curves; inactive means no such curve, though single readings can be large; an effect the other way counts as inactive or inconclusive.

Assay [1] concerns the target Thyrotropin receptor (Homo sapiens) (UniProt P16473). Nature of the assay: qHTS assay to identify small molecule antagonists of the thyroid stimulating hormone receptor (TSHR) signaling pathway (AID 1259385; calls by dose curve; further: nearly all actives have a fitted effect of over 20% in size). The procedure, abridged:
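TSHR-HEK293 cells (800/well) plated 18 h, then compounds with Ro20-1724 and TSH at 1.5 ng/mL final, 30 min at room temperature. cAMP quantified by HTRF (cAMP-d2/anti-cAMP-cryptate, 1 h); 15 concentrations in triplicate.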
Background: In qHTS, concentration-response curves come from the screen itself.

The nature of assay [2]: qHTS assay to identify small molecule agonists of the estrogen receptor alpha (ER-alpha) signaling pathway in the presence of an antagonist - cell viability counter screen (AID 1259386).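 Further: cells exposed to compounds for 22 h at 37 °C before the viability read; nearly all actives have a fitted effect of over 30% in size.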 Further: potency means the concentration at half of the fitted maximal effect. The procedure, abridged:
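ICI-182,780 at 10.0nM final accompanies the compound titration (15 concentrations, 22hr, 37C) on VM7Luc4E2 cells. The CellTiter-Fluor fluorescence readout runs in the same wells as the luciferase assay.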

Assay [3] deals with Progesterone receptor (Homo sapiens) (UniProt P06401). Briefly: qHTS assay to identify small molecule agonists of the progesterone receptor (PR) signaling pathway (AID 1346784; calls by dose curve; further: nearly all actives have a fitted effect of over 30% in size). Summed up: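 Beta-lactamase reporter read-out: after 16 hr compound treatment at 37C and a further 2 hr at room temperature with LiveBLAzer B/G FRET substrate, fluorescence was measured in PR-UAS-bla HEK 293T cells grown in 2% charcoal-stripped serum.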
Chain of Progesterone receptor (Homo sapiens) (P06401 whole entry, looked up): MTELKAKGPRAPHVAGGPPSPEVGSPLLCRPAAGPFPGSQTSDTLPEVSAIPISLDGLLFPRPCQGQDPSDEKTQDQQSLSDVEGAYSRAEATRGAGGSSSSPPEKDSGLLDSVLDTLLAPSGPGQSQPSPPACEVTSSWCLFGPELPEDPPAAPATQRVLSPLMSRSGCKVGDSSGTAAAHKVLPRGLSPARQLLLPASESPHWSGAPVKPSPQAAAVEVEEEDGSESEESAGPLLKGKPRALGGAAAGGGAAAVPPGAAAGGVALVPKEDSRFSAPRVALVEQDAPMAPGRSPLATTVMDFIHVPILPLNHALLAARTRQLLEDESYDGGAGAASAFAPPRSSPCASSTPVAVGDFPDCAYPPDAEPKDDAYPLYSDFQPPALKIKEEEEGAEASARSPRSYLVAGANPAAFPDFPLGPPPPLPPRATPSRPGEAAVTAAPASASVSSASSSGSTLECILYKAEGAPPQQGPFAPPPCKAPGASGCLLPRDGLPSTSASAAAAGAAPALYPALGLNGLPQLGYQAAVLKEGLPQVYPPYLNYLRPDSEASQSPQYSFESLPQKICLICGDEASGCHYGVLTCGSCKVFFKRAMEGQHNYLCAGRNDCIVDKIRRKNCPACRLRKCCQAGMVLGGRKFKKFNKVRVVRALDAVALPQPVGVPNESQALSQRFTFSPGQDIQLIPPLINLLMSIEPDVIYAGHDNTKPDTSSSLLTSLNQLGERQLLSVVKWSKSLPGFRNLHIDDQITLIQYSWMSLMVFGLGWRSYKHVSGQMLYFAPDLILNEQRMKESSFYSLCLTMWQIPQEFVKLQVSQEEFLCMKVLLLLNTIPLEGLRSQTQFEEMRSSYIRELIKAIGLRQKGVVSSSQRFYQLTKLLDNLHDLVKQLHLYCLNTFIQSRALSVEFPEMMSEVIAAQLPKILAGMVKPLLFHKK

The nature of assay [4]: qHTS assay to identify small molecule antagonists of the progesterone receptor (PR) signaling pathway - cell viability counter screen (AID 1346798).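 Further: HEK293T PR-UAS-bla cells stimulated with the agonist R5020; series mostly up to about 92 µM; nearly all actives have a fitted effect of over 50% in size.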 Summed up:
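HEK293T PR-UAS-bla, 2% charcoal-stripped FBS; 4 hr pre-plate; cpd + R5020, 16 h 37C; LiveBLAzer read first; then CellTiter-Glo 30 min RT, luminescence.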

Assay [5] can be described thus: qHTS assay to identify small molecule agonists of the progesterone receptor (PR) signaling pathway - cell viability counter screen (AID 1346799; calls by dose curve; further: nearly all actives have a fitted effect of over 45% in size). Summed up:
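Luminescence from CellTiter-Glo, added after the beta-lactamase FRET read in the same wells, gave cytotoxicity in PR-UAS-bla HEK293T cells treated with compounds for 16 hr at 37C.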

Assay [6] is described as follows: qHTS assay to identify small molecule antagonists of the TGF-beta/Smad signaling pathway - cell viability counter screen (AID 1346824). Further: nearly all actives have a fitted effect of over 50% in size. The procedure, abridged:
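SBE-bla HEK 293T cells, incubated overnight, then compound plus 0.25 ng/mL TGF-beta1 (stock added) for 5 hr at 37 C. Viability was read in the same wells by CellTiter-Glo luminescence after 30 min at room temperature.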

Assay [7] in a line: qHTS assay to identify small molecule agonists of the TGF-beta/Smad signaling pathway - cell viability counter screen (AID 1346829). Further: top concentration of the series differs between compounds; nearly all actives have a fitted effect of over 45% in size. Summed up: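 Here the cytotoxicity of library compounds is measured in SBE-bla HEK 293T cells treated for 5 hr, using CellTiter-Glo added to wells already read for the beta-lactamase reporter.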
The nature of assay [8]: qHTS assay to identify small molecule agonists of the TGF-beta/Smad signaling pathway (AID 1346859; active means well fitted activation curve with a large enough effect in the signal ratio in the repeat runs, not every such curve was filed as active; the % refers to the signal ratio; further: series mostly up to about 77 µM). The procedure, abridged: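 SBE-bla HEK 293T, 4,000 cells/well, plated o/n; cpd in DMSO, 5 hr, 37 C/5% CO2; B/G FRET substrate 2 hr RT; ex 405, em 460/530 nm.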
Assay [9] has as its target Thyrotropin-releasing hormone receptor (Homo sapiens) (UniProt P34981). Briefly: qHTS assay to identify small molecule antagonists of the thyrotropin-releasing hormone receptor (TRHR) signaling pathway (AID 1346877; active means well fitted inhibition curve with a large enough effect in the repeat runs, not every such curve was filed as active; further: series mostly up to about 51 µM). The procedure, abridged:
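Screening used HEK293 cells engineered with TRHR, with a brief 5 min room-temperature compound exposure preceding addition of TRH to 1 nM. The read-out was kinetic calcium-dye fluorescence, concentration-response from 15 doses in triplicate.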

For assay [10] the target is unchanged. Briefly: qHTS assay to identify small molecule agonists of the thyrotropin-releasing hormone receptor (TRHR) signaling pathway (AID 1346891; calls by dose curve; further: series mostly up to about 58 µM). Summed up:
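Intracellular calcium rise, read as fluorescence every second for 3 min, served as the agonist signal in dye-loaded HEK293 cells expressing TRHR; each compound ran at 15 concentrations in triplicate.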

Assay [11] can be described thus: Caspase-3/7 induction in HepG2 cells by small molecules, qHTS assay (AID 1346978). Further: nearly all actives have a fitted effect of over 15% in size. Summed up: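 Wild-type HepG2 cells, 2,000/well, settled 5 hr at 37 C and 5% CO2, then compound-treated for 17 hr; caspase-3/7 activity read by luminescent Caspase-Glo 3/7 after 30 min at room temperature.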
A short description of assay [12]: Caspase-3/7 induction in CHO-K1 cells by small molecules, qHTS cell viability counter screen (AID 1346979). Further: nearly all actives have a fitted effect of over 35% in size. Further: potency means the concentration at half of the fitted maximal effect. Summed up: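 Cells (CHO-K1, wild type) are plated at 1,500 per well and incubated 5hr. Test compounds in DMSO are then pinned in, followed by 16hr at 37C and 5% CO2. Viability is read by CellTiter-Fluor fluorescence after 1hr.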
Assay [13] can be described thus: Caspase-3/7 induction in CHO-K1 cells by small molecules, qHTS assay (AID 1346980). Further: nearly all actives have a fitted effect of over 15% in size. The procedure, abridged: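 Wild-type CHO-K1 cells exposed to compounds for 17hr at 37 C, 5% CO2. Caspase-3/7 activity then measured by Caspase-Glo 3/7 luminescence after 30min at room temperature.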
Assay [14] deals with Progesterone receptor (Homo sapiens) (UniProt P06401). Briefly: qHTS assay to identify small molecule antagonists of the progesterone receptor (PR) signaling pathway (AID 1346795; active means well fitted inhibition curve with a large enough effect in the signal ratio in the repeat runs, not every such curve was filed as active; the % refers to the signal ratio). The procedure, abridged:
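Read-out is fluorescence from the LiveBLAzer B/G FRET substrate, cleaved by a UAS-controlled beta-lactamase in PR-UAS-bla HEK293T cells after 16 hr exposure to compound plus 1 nM promegestone (final), followed by 2 hr at room temperature.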

Assay [15] is described as follows: Human pregnane X receptor (PXR) small molecule agonists, qHTS cell viability counter screen (AID 1346977). Further: nearly all actives have a fitted effect of over 50% in size. The procedure, abridged:
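PXR-Luc HepG2, 2,000 cells/well, 5% charcoal-stripped FBS; 5hr settle; cpd 24hr, 37C/5% CO2; CellTiter-Fluor at 23hr, read 1hr later (fluorescence).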

Assay [16] is described as follows: Caspase-3/7 induction in HepG2 cells by small molecules, qHTS cell viability counter screen (AID 1346981). Further: series mostly up to about 92 µM; nearly all actives have a fitted effect of over 30% in size. The procedure, abridged:
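Multiplexed with the caspase-3/7 assay: HepG2 cells, 16 hr compound treatment, CellTiter-Fluor viability detection by fluorescence.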

For assay [17], the target named is Nuclear receptor subfamily 1 group I member 2 (Homo sapiens) (UniProt O75469). Nature of the assay: Human pregnane X receptor (PXR) small molecule agonists, qHTS assay (AID 1346982). Further: nearly all actives have a fitted effect of over 35% in size. Further: potency means the concentration at half of the fitted maximal effect. Summed up: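 We seeded PXR-Luc HepG2 cells in assay medium containing 5% charcoal-stripped FBS, added compounds 5 hr later, incubated 24 hr, and read luminescence with ONE-Glo reagent.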
Chain of Nuclear receptor subfamily 1 group I member 2 (Homo sapiens) (O75469 whole entry, looked up): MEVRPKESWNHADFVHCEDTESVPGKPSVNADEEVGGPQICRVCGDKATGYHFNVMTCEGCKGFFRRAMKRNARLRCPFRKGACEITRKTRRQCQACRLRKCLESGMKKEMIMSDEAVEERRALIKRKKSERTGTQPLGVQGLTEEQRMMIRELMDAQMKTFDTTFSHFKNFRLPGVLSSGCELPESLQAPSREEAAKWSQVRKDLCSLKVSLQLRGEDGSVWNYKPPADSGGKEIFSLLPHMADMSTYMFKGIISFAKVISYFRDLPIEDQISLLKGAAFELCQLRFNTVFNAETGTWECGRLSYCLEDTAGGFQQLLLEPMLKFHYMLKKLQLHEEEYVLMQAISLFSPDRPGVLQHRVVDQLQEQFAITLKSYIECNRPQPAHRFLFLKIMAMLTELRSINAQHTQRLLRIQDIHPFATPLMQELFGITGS

Assay [18] has as its target Nuclear receptor subfamily 1 group I member 2 (Rattus norvegicus) (UniProt Q9R1A7). Nature of the assay: Rat pregnane X receptor (rPXR) activation by small molecules, qHTS assay (AID 1346983). Further: nearly all actives have a fitted effect of over 20% in size. To be noted: rPXR luciferase reporter cells, One-Glo luminescence, 24 h; stronger effect = higher value. The procedure, abridged:
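Cell-based rPXR activation assay: rPXR cells, 2,000 per well, rested 5hr at 37 C, then exposed to compounds in DMSO for 24 hr at 37 C. Luciferase activity read by One-Glo luminescence after 30 min at room temperature.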

The target of assay [19] is Nuclear receptor subfamily 1 group I member 2 (Homo sapiens) (UniProt O75469). Briefly: CYP3A4 induction through human pregnane X receptor (PXR) by small molecules, qHTS assay (AID 1346984). Further: nearly all actives have a fitted effect of over 40% in size. Summed up:
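qHTS, concentration-response format: HepG2 DPX-2 line, PXR/CYP3A4-luc. Exposure 24 h, 37C. Substrate Luciferin-IPA 3uM final, 3 h. Detection One-Glo, 30 min RT.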

For assay [20] the target is unchanged. Briefly: Human pregnane X receptor (PXR) activation by small molecules, qHTS assay (AID 1346985). Further: nearly all actives have a fitted effect of over 40% in size. Summed up: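 DPX-2 cells (HepG2 co-transfected with a PXR response element and a CYP3A4-promoter luciferase construct) were seeded at 2,000 per well, rested 5 hr at 37C, then exposed to DMSO-dissolved compounds for 24 hr. Activation was read as luciferase luminescence.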
On the % scale 0 is the no-effect control and ±100 the full control effect.

Chain of Thyrotropin receptor (Homo sapiens) (P16473 whole entry, looked up): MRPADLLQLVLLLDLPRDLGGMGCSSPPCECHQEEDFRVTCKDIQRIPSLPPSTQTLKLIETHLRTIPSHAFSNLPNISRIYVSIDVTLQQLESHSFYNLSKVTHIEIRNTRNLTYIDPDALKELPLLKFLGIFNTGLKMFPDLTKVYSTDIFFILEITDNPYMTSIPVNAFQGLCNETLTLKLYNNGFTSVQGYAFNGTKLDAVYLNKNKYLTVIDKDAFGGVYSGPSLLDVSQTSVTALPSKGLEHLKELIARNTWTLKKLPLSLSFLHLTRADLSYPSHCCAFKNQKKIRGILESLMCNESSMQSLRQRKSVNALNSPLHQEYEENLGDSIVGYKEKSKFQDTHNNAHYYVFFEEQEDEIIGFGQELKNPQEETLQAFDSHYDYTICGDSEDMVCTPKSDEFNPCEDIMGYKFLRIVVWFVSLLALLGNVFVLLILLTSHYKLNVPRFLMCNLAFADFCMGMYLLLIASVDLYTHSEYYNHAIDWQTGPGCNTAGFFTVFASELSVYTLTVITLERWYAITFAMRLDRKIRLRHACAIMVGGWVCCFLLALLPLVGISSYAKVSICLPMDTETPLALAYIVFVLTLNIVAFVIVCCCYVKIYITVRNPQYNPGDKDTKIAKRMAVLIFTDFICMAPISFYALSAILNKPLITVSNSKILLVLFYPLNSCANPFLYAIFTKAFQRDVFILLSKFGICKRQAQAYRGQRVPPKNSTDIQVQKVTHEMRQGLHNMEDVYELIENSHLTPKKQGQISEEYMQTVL
Chain of Thyrotropin-releasing hormone receptor (Homo sapiens) (P34981 whole entry, looked up): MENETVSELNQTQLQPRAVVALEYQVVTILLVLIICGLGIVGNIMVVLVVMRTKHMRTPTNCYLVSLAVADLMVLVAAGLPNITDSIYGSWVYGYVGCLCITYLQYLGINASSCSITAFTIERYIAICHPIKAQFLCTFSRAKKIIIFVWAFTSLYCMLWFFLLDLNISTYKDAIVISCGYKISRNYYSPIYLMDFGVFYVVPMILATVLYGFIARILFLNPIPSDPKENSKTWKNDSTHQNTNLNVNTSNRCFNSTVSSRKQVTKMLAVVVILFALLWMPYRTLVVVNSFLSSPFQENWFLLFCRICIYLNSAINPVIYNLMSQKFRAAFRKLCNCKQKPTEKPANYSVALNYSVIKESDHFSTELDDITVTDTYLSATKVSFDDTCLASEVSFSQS
Chain of Nuclear receptor subfamily 1 group I member 2 (Rattus norvegicus) (Q9R1A7 whole entry, looked up): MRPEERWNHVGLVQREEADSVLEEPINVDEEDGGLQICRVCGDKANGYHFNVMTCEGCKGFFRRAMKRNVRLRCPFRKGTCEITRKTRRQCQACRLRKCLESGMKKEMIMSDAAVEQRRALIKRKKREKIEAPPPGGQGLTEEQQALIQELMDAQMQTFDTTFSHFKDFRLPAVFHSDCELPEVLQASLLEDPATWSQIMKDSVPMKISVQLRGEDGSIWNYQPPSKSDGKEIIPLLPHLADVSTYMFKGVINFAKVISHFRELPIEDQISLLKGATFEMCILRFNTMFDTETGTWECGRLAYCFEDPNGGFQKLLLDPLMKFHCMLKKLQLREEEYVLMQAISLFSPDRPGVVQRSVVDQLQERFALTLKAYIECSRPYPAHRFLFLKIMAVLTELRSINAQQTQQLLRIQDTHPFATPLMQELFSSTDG

For `Nc1ccc([N+](=O)[O-])c(N)c1`, the compound was classed as inactive in [1], in assay [6], in [7], in assay [8], in assay [9] and in assay [10]. Also, the call in [13] was inactive. Also, the Potency in assay [2] is 29.9 µM (active); in assay [12] it was 53.1 µM (active). Moreover, the Potency entry in assay [3], in [4], in [5] and in [11] was “inactive” each time.
For the compound `C[Si](C)(C)C`, the result in assay [1], in [6], in [7] and in assay [8] was inactive. Moreover, the Potency entry in [2], in assay [3], in assay [14], in assay [4], in [15] and in assay [11] was “inactive” each time. In addition, the Potency result in [12] and in [16] was “inactive” throughout.
For the compound `COc1cc(N)ccc1C`, the call in assay [1], in assay [6], in [7], in [8] and in assay [13] was inactive. Also, the Potency result in assay [2], in assay [3], in assay [4], in [15], in assay [11] and in assay [12] was “inactive” in each case. In addition, the Potency result in [16] was “inactive”.
`Cc1cc2cc3c(C)cc(=O)oc3c(C)c2o1`: the call in assay [1], in [6], in assay [7], in assay [8], in [9] and in [10] was inactive. The compound was classed as inactive in assay [13]. The Potency entry in [2], in assay [3], in assay [4], in assay [5], in assay [15] and in [11] was “inactive” each time. Moreover, the Potency result in assay [12], in assay [16], in [19] and in [20] was “inactive” each time. Also, in assay [17], the Potency was 5.96 µM (active). Besides, the max activation in [18] is 1.62%.
Take `O=S(=O)(O)CCN1CCN(CCO)CC1`: the outcome in assay [1], in assay [6], in [7], in assay [8], in assay [9] and in assay [10] was inactive. Moreover, the Potency result in assay [2], in assay [3], in assay [14], in assay [15], in assay [11] and in assay [12] was “inactive” in each case. Also, the Potency entry in assay [16] and in assay [17] was “inactive” in each case.
As to `CC(C)NCC(O)COc1ccc(COCCOC(C)C)cc1` (stereo unspecified), the call in assay [1], in assay [6], in assay [7], in [8], in assay [9] and in [10] was inactive. Also, in assay [13], the outcome was inactive. Also, the Potency result in assay [2], in assay [14], in assay [4], in assay [5], in assay [15] and in [11] was “inactive” in each case. Also, the Potency result in [12], in assay [16], in [17], in assay [19] and in assay [20] was “inactive” throughout. In assay [18], the max activation is -3.07%.
On to `Cc1ccccc1N=O`, for which the result in assay [1], in assay [6], in [7], in [8], in [9] and in assay [10] was inactive. The Potency entry in assay [2], in assay [14], in [4], in assay [5], in [15] and in assay [12] was “inactive” in each case.
In the case of `c1ccc2nccnc2c1`, the compound was called inactive in assay [1], in [6], in assay [7], in [8], in assay [9] and in [10]. Also, the compound was classed as inactive in [13]. The Potency entry in [2], in [3], in [14], in assay [15], in assay [11] and in assay [12] was “inactive” throughout. For the same compound, the Potency entry in assay [16] and in assay [17] was “inactive” each time.
